Data from article PMC4336329 (PLoS ONE, 2015).
Out of some 310,000 compounds screened, about 14,000 (4.5%) showed an effect of 50% or more. The effect is printed as a negative number. Only a selection was taken, and strong results are over-represented in it overall.

Molecular target: human ether-à-go-go-related gene (hERG) potassium channel (human, UniProt Q12809)
Test: primary screen, population patch clamp on CHO cells stably expressing hERG; higher = less effect of the substance
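Further: peak tail current of the secondary pulse compared with the same well before compound.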

Chain of human ether-à-go-go-related gene (hERG) potassium channel (Q12809 whole entry, looked up): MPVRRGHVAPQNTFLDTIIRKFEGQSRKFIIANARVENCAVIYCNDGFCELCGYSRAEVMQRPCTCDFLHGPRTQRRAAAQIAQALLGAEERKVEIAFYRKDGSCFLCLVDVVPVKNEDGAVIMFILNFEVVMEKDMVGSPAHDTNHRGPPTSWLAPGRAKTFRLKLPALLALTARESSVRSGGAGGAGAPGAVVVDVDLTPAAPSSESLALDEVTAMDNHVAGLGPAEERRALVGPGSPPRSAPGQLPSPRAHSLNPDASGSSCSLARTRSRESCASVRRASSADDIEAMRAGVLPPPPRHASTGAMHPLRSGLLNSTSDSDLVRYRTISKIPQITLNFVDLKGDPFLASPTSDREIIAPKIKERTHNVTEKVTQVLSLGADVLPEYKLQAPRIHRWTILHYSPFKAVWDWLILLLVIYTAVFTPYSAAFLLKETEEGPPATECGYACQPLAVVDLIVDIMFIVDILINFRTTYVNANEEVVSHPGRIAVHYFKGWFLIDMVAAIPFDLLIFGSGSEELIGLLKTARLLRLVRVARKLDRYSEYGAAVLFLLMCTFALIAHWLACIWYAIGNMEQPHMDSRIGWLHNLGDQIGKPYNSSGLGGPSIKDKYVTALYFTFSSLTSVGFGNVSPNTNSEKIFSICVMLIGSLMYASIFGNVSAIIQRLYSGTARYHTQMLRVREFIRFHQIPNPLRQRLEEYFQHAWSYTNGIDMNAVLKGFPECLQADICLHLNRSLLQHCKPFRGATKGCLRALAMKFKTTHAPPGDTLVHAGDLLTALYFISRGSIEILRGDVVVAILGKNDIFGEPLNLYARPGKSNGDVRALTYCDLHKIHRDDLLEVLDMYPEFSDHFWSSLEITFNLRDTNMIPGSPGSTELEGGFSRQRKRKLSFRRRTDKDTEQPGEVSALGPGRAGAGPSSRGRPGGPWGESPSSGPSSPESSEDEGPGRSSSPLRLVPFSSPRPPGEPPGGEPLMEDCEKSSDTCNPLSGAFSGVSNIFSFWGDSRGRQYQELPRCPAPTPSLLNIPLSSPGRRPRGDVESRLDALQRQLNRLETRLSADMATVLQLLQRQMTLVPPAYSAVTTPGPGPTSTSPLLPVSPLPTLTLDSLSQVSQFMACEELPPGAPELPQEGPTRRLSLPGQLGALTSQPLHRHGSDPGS

Point of comparison: CCCc1nnc(NC(=O)CCC(=O)N2CCN(C3c4ccccc4-c4ccccc43)CC2)s1, “hERG current change (%, negative = inhibition) at 10uM” value -3.76%. Against it:
- O=C(COc1ccccc1[N+](=O)[O-])N(Cc1ccco1)C1CCS(=O)(=O)C1 (centres unmarked) — lower, -6.3%
- Cc1cccc(NC(=O)/C=C/c2ccc3c(c2)OCO3)n1 — higher, 19.1%
- Cc1c(Cl)cnc(NC(=O)COC(=O)Cc2coc3ccc4ccccc4c23)c1Cl — lower, -7.96%
- Cc1ccc(Sc2ccc(NC(=O)CCl)cc2)c(C)c1 — higher, 12.5%
- CC(=O)N1CC2(C)CN(C(C)=O)CC(C)(C1)C2 — higher, 23.8%
- Cc1ccccc1N1CCN(C2CCCN(C(=O)c3cnsn3)C2)CC1 (centres unmarked) — lower, -58.2%
- Cc1cnc(C(=O)N2CCCC(N3CCN(c4ccccc4C)CC3)C2)cn1 (centres unmarked) — higher, 1.27%
- Cc1ccccc1N1CCN(C2CCCN(C(=O)c3snnc3C)C2)CC1 (centres unmarked) — higher, 5.72%
- COc1ccc(NS(=O)(=O)c2ccc(N3CCCC3)c(NC(=S)Nc3cccc(S(=O)(=O)N(C)C)c3)c2)cc1 — higher, 18.1%
- CCCc1cc(N2CCCC(C(=O)NCc3ccc4c(c3)OCO4)C2)n2ncnc2n1 (centres unmarked) — lower, -78.4%
- CCc1c(C)nc2ncnn2c1N1CCCC(C(=O)NCc2ccc3c(c2)OCO3)C1 (centres unmarked) — lower, -37.4%
- CCc1c(C)nc2ncnn2c1N1CCC(C(=O)NCc2cccc(OC)c2)CC1 — lower, -38.6%
- Cc1cc(C)nc(N2CCCC(C(=O)NCc3ccc4c(c3)OCO4)C2)n1 (centres unmarked) — higher, 20.9%
- CCCc1cc(N2CCCC(C(=O)NCC)C2)n2ncnc2n1 (centres unmarked) — lower, -27.3%
- CCc1c(C)nc2ncnn2c1N1CCC(C(=O)NCc2ccc3c(c2)OCO3)CC1 — lower, -68.7%
- O=C(COC(=O)C1CCN(S(=O)(=O)c2cccs2)CC1)NCc1ccc(F)cc1 — lower, -49.7%
- Cc1ccc(S(=O)(=O)N2CCC(C(=O)OCC(=O)N3CCc4ccccc43)CC2)cc1 — lower, -25.4%
- CN(C(=O)COC(=O)C1CCN(S(=O)(=O)c2cccs2)CC1)c1ccccc1 — lower, -14.1%
- O=C(COC(=O)C1CCN(S(=O)(=O)c2cccs2)CC1)NCc1ccccc1 — lower, -23.6%
- CN(C)C=O.O=C(OCC(=O)N1CCCc2ccccc21)C1CCN(S(=O)(=O)c2cccs2)CC1 — lower, -71.1%
- O=C(COC(=O)C1CCN(S(=O)(=O)c2cccs2)CC1)c1ccccc1 — higher, 20.6%
- Cc1ccc(CNC(=O)COC(=O)C2CCN(S(=O)(=O)c3cccs3)CC2)cc1 — lower, -50.5%
- CCN(C(=O)COC(=O)C1CCN(S(=O)(=O)c2cccs2)CC1)c1ccccc1 — higher, 22%
- CN(Cc1ccccc1)C(=O)COC(=O)C1CCN(S(=O)(=O)c2cccs2)CC1 — lower, -53.4%
- ClC1(Cl)CC1CSc1nnc(-c2ccncc2)o1 (centres unmarked) — lower, -16.3%
- COc1ccc(-c2ccc(NS(=O)(=O)c3cc([N+](=O)[O-])c(C)c([N+](=O)[O-])c3)cc2)nn1 — lower, -11.3%
- O=C(Cn1nnc(N2CCCC2)n1)N/N=C/c1ccc(Cl)cc1 — higher, 13.1%
- Cc1cc(C)c(C)c(S(=O)(=O)NCc2ccc(C(=O)N3CCOCC3)cc2)c1C — lower, -4.97%
- CC(=O)CCC(=O)N1CCCC(N2CCN(c3cccc(Cl)c3)CC2)C1 (centres unmarked) — higher, -2.63%
- O=C(CSc1ccccc1)N1CCCC(N2CCN(c3ccccc3)CC2)C1 (centres unmarked) — lower, -33.7%
- O=C(CSc1ccccc1)N1CCN(c2ccc(F)cc2)CC1 — higher, 10.8%
- O=C(CSc1ccccc1)N1CCCC(N2CCN(c3ccc(F)cc3)CC2)C1 (centres unmarked) — lower, -75.3%
- O=C(CCC(F)(F)F)N1CCCC(N2CCN(c3cccc(Cl)c3)CC2)C1 (centres unmarked) — lower, -46.8%
- O=C(CSc1ccccc1)N1CCCC(N2CCN(c3cccc(Cl)c3)CC2)C1 (centres unmarked) — lower, -54.1%
- CCCc1cc(C(=O)NCc2ccco2)no1 — higher, 9.57%
- COc1cccc(CCc2nnc(CCC(=O)NCCc3cccc(C)n3)o2)c1 — higher, 24.7%
- CCCOc1cccc(C2C(C(=O)c3cc4ccccc4o3)=C(O)C(=O)N2c2cc(C)on2)c1 (centres unmarked) — lower, -7.72%
- CC(C)CCOC(=O)C[N+](C)(C)CCOC1CC2CCC1(C)C2(C)C.[Cl-] (centres unmarked) — lower, -16.3%
- CCCOC(=O)C[N+](C)(C)CCOC1CC2CCC1(C)C2(C)C.[Br-] (centres unmarked) — higher, 13%
- CCCCCCOC(=O)C[N+](C)(C)CCOC1CC2CCC1(C)C2(C)C.[Cl-] (centres unmarked) — lower, -78.1%
- CCC(C)OC(=O)C[N+](C)(C)CCOC1CC2CCC1(C)C2(C)C.[Cl-] (centres unmarked) — lower, -17.3%
- CCOC(=O)C[N+](C)(C)CCOC1CC2CCC1(C)C2(C)C.[Cl-] (centres unmarked) — higher, 10.3%
- CCCCOC(=O)C[N+](C)(C)CCOC1CC2CCC1(C)C2(C)C.[Br-] (centres unmarked) — lower, -52.7%
- CCCn1nc2cc(C(=O)NCc3ccc(OC(F)(F)F)cc3)ccc2c1OCC — higher, 14.3%
- O=C(COC(=O)c1ccc(Cl)nc1)NC1CCCCCC1 — lower, -5.25%
- CCCP(=O)(CC(=O)N(CC)CC)c1ccccc1 (centres unmarked) — higher, 12%
- COc1ccccc1N1CCN(C(=O)c2cc3n(n2)C(C(F)(F)F)CC(c2ccco2)N3)CC1 (centres unmarked) — higher, -1.94%
- CC(C)c1nnc(NC(=O)c2cc3ccccc3o2)s1 — higher, 11.1%
- Cc1c(CNC(=O)C2CC2)c(-n2cccc2)n(Cc2ccccc2)c1C — higher, 27.1%
- O=S(=O)(c1cccc(COc2c(Cl)cccc2Cl)c1)N1CCOCC1 — lower, -12%
- CC(=O)c1cc(Cl)ccc1OCc1cccc(S(=O)(=O)N2CCOCC2)c1 — lower, -68.9%
- N#Cc1ccc(OCc2cccc(S(=O)(=O)N3CCOCC3)c2)cc1 — lower, -82.1%
- O=S(=O)(c1cccc(COc2ccc(Cl)cc2Cl)c1)N1CCOCC1 — higher, 3.46%
- Cc1cc(OCc2cccc(S(=O)(=O)N3CCOCC3)c2)ccc1Cl — lower, -9.12%
- N#Cc1ccccc1OCc1cccc(S(=O)(=O)N2CCOCC2)c1 — lower, -38.9%
